Laboratory results reported in PubChem BioAssay AID1159580 (chemical genetic matrix, 2015).
Values joined by “and” are separate entries in the source; they are usually repeats but may differ in a detail not shown here. Equal entries are not always repeated. About 2,000 (36%) of roughly 5,500 compounds were called active. Not shown: some 18% with an inconclusive outcome. Rule as the data show it: active = normalized growth mostly below about 0.91 (no sharp cut-off); inconclusive = no clear call, values can overlap the other calls; inactive = mostly above about 0.92. The list shows a part of the results.

Assay: chemical genetic growth profiling, strain panel (AID 1159580);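 also: tested at 20 µM; growth read once vehicle control cultures reached saturation at 30 °C; 1 = growth at the plate median or of vehicle wells; lower values mean less growth of the strain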
Settings: S. cerevisiae deletion strains, growth OD

Measured: normalized growth

S=c1[nH]c2ccccc2s1
0.99 (inactive) and 0.818 (active): locus YJL095W, strain BCK1, stronger effect = lower value
inactive: locus YAL013W, strain DEP1, stronger effect = lower value 1 | locus YAL021C, strain ccr4, stronger effect = lower value 0.941 | locus YAL030W, strain snc1, stronger effect = lower value 0.992 | locus YBL061C, strain skt5, stronger effect = lower value 0.986 | locus YBR009C, strain hhf1, stronger effect = lower value 0.972 | locus YBR021W, strain FUR4, stronger effect = lower value 1.06 | locus YBR023C, strain chs3, stronger effect = lower value 1.01 | locus YBR171W, strain sec66, stronger effect = lower value 0.965 | locus YBR229C, strain ROT2, stronger effect = lower value 0.989 | locus YBR231C, strain swc5, stronger effect = lower value 0.946 | locus YBR279W, strain paf1, stronger effect = lower value 0.982 | locus YCL011C, strain gbp2, stronger effect = lower value 0.966 | locus YCL016C, strain dcc1, stronger effect = lower value 1.02 | locus YCL029C, strain bik1, stronger effect = lower value 0.989 | locus YCL069W, strain vba3, stronger effect = lower value 0.983 | locus YCR088W, strain abp1, stronger effect = lower value 0.981 | locus YDL005C, strain med2, stronger effect = lower value 0.996 | locus YDL035C, strain GPR1, stronger effect = lower value 0.948 | locus YDL040C, strain nat1, stronger effect = lower value 0.983 | locus YDL074C, strain BRE1, stronger effect = lower value 0.975 | locus YDL101C, strain DUN1, stronger effect = lower value 0.99 | locus YDL134C, strain PPH21, stronger effect = lower value 0.985 | locus YDL185W, strain tfp1, stronger effect = lower value 0.979 | locus YDL192W, strain arf1, stronger effect = lower value 0.985 | locus YDR001C, strain nth1, stronger effect = lower value 0.992 | locus YDR069C, strain doa4, stronger effect = lower value 0.951 | locus YDR101C, strain arx1, stronger effect = lower value 1.01 | locus YDR150W, strain NUM1, stronger effect = lower value 0.986 | locus YDR159W, strain sac3, stronger effect = lower value 0.992 | locus YDR162C, strain NBP2, stronger effect = lower value 0.986 | locus YDR297W, strain sur2, stronger effect = lower value 0.97 | locus YDR318W, strain mcm21, stronger effect = lower value 0.996 | locus YDR334W, strain swr1, stronger effect = lower value 0.972 | locus YDR335W, strain msn5, stronger effect = lower value 0.984 | locus YDR388W, stronger effect = lower value 0.987 | locus YDR392W, strain spt3, stronger effect = lower value 0.879 | locus YDR502C, strain sam2, stronger effect = lower value 1 | locus YEL003W, strain gim4, stronger effect = lower value 0.952 | locus YEL037C, strain rad23, stronger effect = lower value 0.975 | locus YEL061C, strain CIN8 (second series), stronger effect = lower value 0.973 | locus YEL061C, strain CIN8, stronger effect = lower value 1.01 | locus YER015W, strain faa2, stronger effect = lower value 0.965 | locus YER016W, strain bim1, stronger effect = lower value 0.987 | locus YER110C, stronger effect = lower value 0.998 | locus YER111C, strain swi4, stronger effect = lower value 0.979 | locus YER155C, strain BEM2 (second series), stronger effect = lower value 0.986 | locus YER155C, strain BEM2, stronger effect = lower value 0.986 | locus YER167W, strain BCK2, stronger effect = lower value 1.02 | locus YFR010W, strain ubp6, stronger effect = lower value 0.95 | locus YGL078C, strain dbp3, stronger effect = lower value 1.02 | locus YGL086W, strain mad1, stronger effect = lower value 0.965 | locus YGL167C, strain pmr1, stronger effect = lower value 0.995 | locus YGL173C, strain kem1, stronger effect = lower value 0.91 | locus YGL227W, strain vid30, stronger effect = lower value 0.996 | locus YGL240W, strain doc1, stronger effect = lower value 0.923 | locus YGL248W, strain PDE1, stronger effect = lower value 0.991 | locus YGL253W, strain hxk2, stronger effect = lower value 0.938 | locus YGR078C, strain PAC10, stronger effect = lower value 0.958 | locus YGR135W, strain pre9, stronger effect = lower value 0.964 | locus YHR013C, strain ard1, stronger effect = lower value 1.02 | locus YHR079C, strain IRE1 (second series), stronger effect = lower value 1.01 | locus YHR094C, strain hxt1, stronger effect = lower value 1.02 | locus YHR129C, strain ARP1, stronger effect = lower value 0.992 | locus YHR142W, strain chs7, stronger effect = lower value 1.01 | locus YHR200W, strain rpn10, stronger effect = lower value 1.01 | locus YIL066C, strain RNR3, stronger effect = lower value 0.986 | locus YIL073C, strain SPO22, stronger effect = lower value 0.844 | locus YIL125W, strain kgd1, stronger effect = lower value 1.01 | locus YIR030C, strain dcg1, stronger effect = lower value 1.01 | locus YJL092W, strain hpr5, stronger effect = lower value 0.984 | locus YJL095W, strain BCK1 (second series), stronger effect = lower value 0.975 | locus YJL115W, strain asf1, stronger effect = lower value 0.983 | locus YJL129C, strain trk1, stronger effect = lower value 0.966 | locus YJL134W, strain LCB3, stronger effect = lower value 1 | locus YJL154C, strain vps35, stronger effect = lower value 0.983 | locus YJL164C, strain tpk1, stronger effect = lower value 1 | locus YJL166W, strain qcr8, stronger effect = lower value 0.962 | locus YJL168C, strain set2, stronger effect = lower value 0.996 | locus YJL187C, strain SWE1 (second series), stronger effect = lower value 0.964 | locus YJR043C, strain POL32, stronger effect = lower value 1 | locus YJR075W, strain HOC1, stronger effect = lower value 1.02
1 (inactive) and 0.821 (active): locus YHR030C, strain SLT2, stronger effect = lower value
active: locus YAL026C, strain drs2, stronger effect = lower value 0.891 | locus YDR137W, strain rgp1, stronger effect = lower value 0.808 | locus YDR195W, strain ref2 1.18 [resistant] | locus YGR229C, strain SMI1, stronger effect = lower value 0.804 | locus YGR252W, strain gcn5, stronger effect = lower value 0.691 | locus YHR027C, strain rpn1, stronger effect = lower value 0.903 | locus YHR079C, strain IRE1, stronger effect = lower value 0.78 | locus YJR066W, strain TOR1, stronger effect = lower value 0.732
